Assay results taken from PubChem BioAssay (NCI).
This is part of a sample that, as a whole, favours compounds with a hit. Of some 83,000 tested, about 20% had one in any assay.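 Values shown are percent growth following 48 h exposure of cells in 96-well plates to a single concentration of compound; below 10 was considered active.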 Active and inactive are the calls of the source.

Columns and labels:
Assay in all cases: NCI-60 one-dose screen, 48 h (100 = growth as untreated, 0 = no growth, -100 = all killed)
Settings in all cases: 10 µM unless noted
SK-MEL-2 melanoma = test system: SK-MEL-2 melanoma
EKVX NSCLC = test system: EKVX NSCLC
SN12C renal = test system: SN12C renal
UO-31 renal = test system: UO-31 renal
TK-10 renal = test system: TK-10 renal
ACHN renal = test system: ACHN renal
CAKI-1 renal = test system: CAKI-1 renal
A498 renal = test system: A498 renal
CCRF-CEM leukemia = test system: CCRF-CEM leukemia
MOLT-4 leukemia = test system: MOLT-4 leukemia

Measured: growth

C#C[C@]1(O)CC[C@H]2[C@@H]3CC=C4c5sc(Nc6ncccc6C)nc5CC[C@]4(C)[C@H]3CC[C@@]21C
inactive: SN12C renal 40.9% | TK-10 renal 40.9% | ACHN renal 18.1%
active: SK-MEL-2 melanoma -11.1% | EKVX NSCLC -10.6% | UO-31 renal -39.8% | CAKI-1 renal -36.3% | A498 renal -5.84% | CCRF-CEM leukemia 7.66% | MOLT-4 leukemia -30.3%

CC(Nc1c(C#N)cnc2ccc(-c3cncc(O)c3)cc12)c1ccccc1 (stereo not given)
active: SK-MEL-2 melanoma -43.6% | EKVX NSCLC -13.6% | SN12C renal -5.67% | UO-31 renal -9.46% | TK-10 renal -13.2% | ACHN renal 3.13% | CAKI-1 renal 7.08% | MOLT-4 leukemia 2.65%
inactive: A498 renal 45% | CCRF-CEM leukemia 10.6%

CCCCCc1ccc(S(=O)(=O)Nc2cc(-c3csc(N)n3)ccc2OC)cc1
inactive: SK-MEL-2 melanoma 112% | EKVX NSCLC 86.4% | SN12C renal 89.2% | UO-31 renal 53.5% | TK-10 renal 113% | ACHN renal 98% | CAKI-1 renal 88.4% | A498 renal 96.6% | CCRF-CEM leukemia 57.4% | MOLT-4 leukemia 78.6%

C#C[C@]1(O)CC[C@H]2[C@@H]3CC=C4c5sc(NCc6ccccc6)nc5CC[C@]4(C)[C@H]3CC[C@@]21C
active: SK-MEL-2 melanoma -17.9% | A498 renal 8.6% | CCRF-CEM leukemia 6.53% | MOLT-4 leukemia -11.7%
inactive: EKVX NSCLC 55.4% | SN12C renal 83.6% | UO-31 renal 13.2% | TK-10 renal 76.8% | ACHN renal 61.8% | CAKI-1 renal 50.6%

Cc1ccc2c(n1)C(=O)C(Cl)=C(Nc1cc(C(F)(F)F)cc(C(F)(F)F)c1)C2=O
active: UO-31 renal 9.71% | ACHN renal -64.9% | CCRF-CEM leukemia 4.75% | MOLT-4 leukemia 9.31%
inactive: SK-MEL-2 melanoma 74.5% | EKVX NSCLC 78% | SN12C renal 92.1% | TK-10 renal 106% | CAKI-1 renal 81.4% | A498 renal 80.4%

N#C/C(=N\Nc1ccc(F)cc1)C(=O)Nc1cc(-c2ccccc2)nn1-c1ccccc1
active: SK-MEL-2 melanoma 4.66% | EKVX NSCLC 5.52% | SN12C renal 1.17% | UO-31 renal 3.54% | ACHN renal 1.44% | CAKI-1 renal 2.61% | A498 renal -4.27%
inactive: TK-10 renal 26.6% | CCRF-CEM leukemia 15.7% | MOLT-4 leukemia 21.9%

Cc1cc(=O)[nH]c(O)c1C#N
inactive: SK-MEL-2 melanoma 116% | EKVX NSCLC 94.3% | SN12C renal 102% | UO-31 renal 84.3% | TK-10 renal 107% | ACHN renal 99.5% | CAKI-1 renal 90.6% | A498 renal 104% | CCRF-CEM leukemia 99.6% | MOLT-4 leukemia 100%

O=C1CSC(c2cn(-c3ccccc3)nc2-c2ccc(Cl)cc2)N1c1ccccc1 (stereo not given)
inactive: SK-MEL-2 melanoma 112% | EKVX NSCLC 98.8% | SN12C renal 114% | UO-31 renal 83.8% | TK-10 renal 118% | ACHN renal 104% | CAKI-1 renal 92.3% | A498 renal 125% | CCRF-CEM leukemia 103% | MOLT-4 leukemia 114%

Nc1cc(C(=O)N/N=C\c2ccc(OC(F)F)c(OC3CCCC3)c2)nn1CC(O)c1ccccc1 (stereo not given)
inactive: SK-MEL-2 melanoma 101% | EKVX NSCLC 104% | SN12C renal 105% | UO-31 renal 76.5% | TK-10 renal 112% | ACHN renal 105% | CAKI-1 renal 81.9% | A498 renal 100% | CCRF-CEM leukemia 92.3% | MOLT-4 leukemia 78.5%

Cc1csc(/N=C(N)/N=C(\N)c2cccs2)n1
inactive: SK-MEL-2 melanoma 106% | EKVX NSCLC 94.2% | SN12C renal 110% | UO-31 renal 81.5% | TK-10 renal 174% | ACHN renal 107% | CAKI-1 renal 85.1% | A498 renal 120% | CCRF-CEM leukemia 110% | MOLT-4 leukemia 106%

CN1CCN(Cc2ccc(NC(=O)c3cncc(C#Cc4cnc5ccc(O[C@@H]6CCOC6)nn45)c3)cc2C(F)(F)F)CC1
active: SK-MEL-2 melanoma -78.3% | EKVX NSCLC -85.8% | SN12C renal -77.4% | UO-31 renal -91.8% | TK-10 renal -83.5% | ACHN renal -100% | CAKI-1 renal -96.8% | A498 renal -94.7% | CCRF-CEM leukemia -15.8% | MOLT-4 leukemia -26%

NC1=NC2(CCCC2)N(c2ccc(S(=O)(=O)Nc3nccs3)cc2)C(N)=N1
inactive: SK-MEL-2 melanoma 116% | EKVX NSCLC 98.7% | SN12C renal 102% | UO-31 renal 83.6% | TK-10 renal 104% | ACHN renal 103% | CAKI-1 renal 93.6% | A498 renal 120% | CCRF-CEM leukemia 95.9% | MOLT-4 leukemia 102%
